# The panel holds about 83,000 compounds, 20% with a hit somewhere; the sample as a whole holds those more often.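 Growth was measured after 48 h exposure to one concentration of compound in 96-well plates. Values under 10 count as active.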 Activity calls are given as the source filed them.
# Experiments:
# Assay in all cases: NCI-60 one-dose screen, 48 h (100 = growth as untreated, 0 = no growth, -100 = all killed)
# Details in all cases: 10 µM unless noted
# NCI-H23 lung = system: NCI-H23 lung
# NCI-H226 lung = system: NCI-H226 lung
# NCI-H322M lung = system: NCI-H322M lung
# NCI-H460 lung = system: NCI-H460 lung
# HOP-92 NSCLC = system: HOP-92 NSCLC
# NCI-H522 lung = system: NCI-H522 lung
# A549/ATCC NSCLC = system: A549/ATCC NSCLC
# 786-0 renal = system: 786-0 renal
# COLO 205 colon = system: COLO 205 colon
# DU-145 prostate = system: DU-145 prostate
# K-562 leukemia = system: K-562 leukemia
# MALME-3M melanoma = system: MALME-3M melanoma
# MDA-MB-231 breast = system: MDA-MB-231 breast
# RXF 393 renal = system: RXF 393 renal
# SF-268 CNS = system: SF-268 CNS
# SF-295 CNS = system: SF-295 CNS
# SF-539 CNS = system: SF-539 CNS
# UACC-257 melanoma = system: UACC-257 melanoma
# M14 melanoma = system: M14 melanoma
# HOP-62 NSCLC = system: HOP-62 NSCLC
SMILES,growth (NCI-H23 lung),growth (NCI-H226 lung),growth (NCI-H322M lung),growth (NCI-H460 lung),growth (HOP-92 NSCLC),growth (NCI-H522 lung),growth (A549/ATCC NSCLC),growth (786-0 renal),growth (COLO 205 colon),growth (DU-145 prostate),growth (K-562 leukemia),growth (MALME-3M melanoma),growth (MDA-MB-231 breast),growth (RXF 393 renal),growth (SF-268 CNS),growth (SF-295 CNS),growth (SF-539 CNS),growth (UACC-257 melanoma),growth (M14 melanoma),growth (HOP-62 NSCLC)
c1ccc(Cn2cc3c(c2-c2ccccc2)CCc2cnoc2-3)cc1,78.8% (inactive),83.6% (inactive),95.6% (inactive),53.7% (inactive),65.8% (inactive),56.6% (inactive),59.6% (inactive),80.2% (inactive),80.5% (inactive),88.3% (inactive),16.2% (inactive),45.8% (inactive),87.2% (inactive),80.6% (inactive),76.6% (inactive),60.4% (inactive),71.9% (inactive),92.4% (inactive),44.1% (inactive),
c1ccc(-c2ccc3c(c2)C2(CCNCC2)CN3)cc1,86.3% (inactive),95.9% (inactive),102% (inactive),95.8% (inactive),86.1% (inactive),88.3% (inactive),112% (inactive),95.1% (inactive),103% (inactive),99% (inactive),90% (inactive),94.1% (inactive),85.1% (inactive),112% (inactive),87.4% (inactive),98.6% (inactive),97.8% (inactive),119% (inactive),92.3% (inactive),
Cc1[nH]c(C(=O)Nc2ccccc2OC2CCN(CCN3CCOCC3)CC2)c(Cl)c1Cl,97.6% (inactive),79.6% (inactive),99.9% (inactive),108% (inactive),70.9% (inactive),47.6% (inactive),99% (inactive),57.5% (inactive),102% (inactive),105% (inactive),57.5% (inactive),106% (inactive),75.9% (inactive),83.6% (inactive),81.5% (inactive),97.7% (inactive),89.6% (inactive),115% (inactive),106% (inactive),
CCOC(=O)C/C(=N\Nc1cc(=O)[nH]c2ccc(OC)cc12)C(=O)OCC,99.4% (inactive),97.6% (inactive),94.9% (inactive),,87.2% (inactive),,105% (inactive),107% (inactive),114% (inactive),99.6% (inactive),89.3% (inactive),104% (inactive),98.4% (inactive),96.4% (inactive),98% (inactive),101% (inactive),90.9% (inactive),108% (inactive),102% (inactive),
CS(=O)(=O)Nc1cc(-c2ccc3ncnc(Nc4ccc(F)c(Cl)c4)c3c2)ccc1Cl,48.9% (inactive),70.1% (inactive),24.7% (inactive),44.7% (inactive),-6.71% (active),,31.6% (inactive),50.3% (inactive),58.7% (inactive),39.8% (inactive),39.4% (inactive),53.4% (inactive),54.3% (inactive),22% (inactive),52.7% (inactive),15.6% (inactive),52.1% (inactive),59.6% (inactive),46.8% (inactive),
O=c1cc(CP(=O)(O)O)c2cc(O)c(-c3ccccc3)cc2o1,101% (inactive),101% (inactive),101% (inactive),104% (inactive),95.7% (inactive),94.7% (inactive),106% (inactive),104% (inactive),108% (inactive),105% (inactive),105% (inactive),103% (inactive),111% (inactive),105% (inactive),99% (inactive),101% (inactive),104% (inactive),101% (inactive),97.6% (inactive),
O=C(/C=C/c1ccccc1Cl)c1cccc(OCCCCOc2cccc(C(=O)/C=C/c3ccccc3Cl)c2)c1,96.5% (inactive),90.3% (inactive),99.9% (inactive),99.6% (inactive),94.4% (inactive),97.1% (inactive),95.3% (inactive),103% (inactive),107% (inactive),102% (inactive),99.2% (inactive),91.9% (inactive),102% (inactive),99.6% (inactive),106% (inactive),104% (inactive),101% (inactive),98.2% (inactive),86.5% (inactive),
Cc1cccc(NC(=O)Cn2cc(CN3CCN(c4ccnc5cc(Cl)ccc45)CC3)nn2)c1,89.4% (inactive),75.5% (inactive),93.1% (inactive),,56.3% (inactive),80.3% (inactive),94.1% (inactive),101% (inactive),98.6% (inactive),106% (inactive),71.6% (inactive),92.5% (inactive),78.2% (inactive),90.7% (inactive),81.8% (inactive),93.7% (inactive),93.4% (inactive),105% (inactive),92.5% (inactive),
COc1ccc2c(c1)c(-c1nc(-c3ccc4ccccc4c3)cs1)cn2C,87.1% (inactive),85.3% (inactive),85.1% (inactive),98.4% (inactive),93% (inactive),79.2% (inactive),82.6% (inactive),75.4% (inactive),84% (inactive),103% (inactive),67.7% (inactive),149% (inactive),80.2% (inactive),69.1% (inactive),100% (inactive),104% (inactive),89% (inactive),94% (inactive),96.9% (inactive),
COc1cc2c(cc1-c1c(C)noc1C)ncc1nc(CN3CCOCC3)n([C@H](C)COC(F)F)c12,45.4% (inactive),58% (inactive),38.5% (inactive),51.9% (inactive),5.85% (active),-0.0255% (active),37.6% (inactive),45.5% (inactive),14.7% (inactive),62.2% (inactive),28% (inactive),37.8% (inactive),29.5% (inactive),35.1% (inactive),55.2% (inactive),40.3% (inactive),35.1% (inactive),26.3% (inactive),40.1% (inactive),
COc1cc(/C=N/NC(=O)c2ccc(-n3cc(-c4ccccc4)nn3)cc2)cc(OC)c1OC,59.1% (inactive),32.5% (inactive),60.6% (inactive),41.5% (inactive),86.9% (inactive),68.3% (inactive),81.2% (inactive),93.8% (inactive),56.7% (inactive),56.9% (inactive),60.6% (inactive),-1.82% (active),78.2% (inactive),68.7% (inactive),57.9% (inactive),88% (inactive),53.2% (inactive),53.9% (inactive),26.6% (inactive),
C=CCn1cc(-c2nc3ccccc3s2)c2cc(-c3ccc4c5c(cccc35)C(=O)N(CCO)C4=O)ccc21,99.7% (inactive),90.3% (inactive),98.8% (inactive),98.1% (inactive),78.7% (inactive),88.7% (inactive),95% (inactive),97.6% (inactive),116% (inactive),107% (inactive),90.8% (inactive),119% (inactive),85.2% (inactive),100% (inactive),90.5% (inactive),91.2% (inactive),104% (inactive),107% (inactive),106% (inactive),
C=C1CC[C@@H]2C(C)(C)[C@H](O)CC[C@@]2(C)[C@@H]1COc1ccc2ccc(=O)oc2c1,40.7% (inactive),28.5% (inactive),92.4% (inactive),90.5% (inactive),72.4% (inactive),32.8% (inactive),51.5% (inactive),93% (inactive),68.7% (inactive),56.9% (inactive),41.9% (inactive),74.3% (inactive),84% (inactive),101% (inactive),68.3% (inactive),48% (inactive),88.4% (inactive),69.4% (inactive),53.3% (inactive),
Oc1ccc(-c2nc3ccc4[nH]ncc4c3c3c2CCCC3)c(F)c1,29.5% (inactive),56.4% (inactive),37.8% (inactive),,68.9% (inactive),-4.04% (active),15.7% (inactive),29.4% (inactive),77.4% (inactive),37% (inactive),19.5% (inactive),24.9% (inactive),59.9% (inactive),16% (inactive),36.5% (inactive),43.6% (inactive),15.6% (inactive),44.5% (inactive),16.7% (inactive),35.7% (inactive)
Clc1ccc(-c2cc(-c3ccccc3)nc(N3CCN(CCCNc4ccnc5cc(Cl)ccc45)CC3)n2)cc1,69% (inactive),45.9% (inactive),28.2% (inactive),-12.8% (active),26.6% (inactive),9.55% (active),43.6% (inactive),-73.2% (active),-54.2% (active),19.2% (inactive),-14.7% (active),-32.8% (active),-51.7% (active),-60.5% (active),13.5% (inactive),39.6% (inactive),-65.7% (active),39.2% (inactive),-51.8% (active),

# — PubChem BioAssay (NCI)
